From PubChem
CRFR2-BP antag: blocks CRF-induced signaling of the CRF-BP/CRF-R2 complex. HEK293 CRF-R2/CRF-BP, CRF-induced calcium fluorescence. inhibition, % at 11.8 µM. 350,000 compounds, 0.59% hits;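 active = inhibition of the ligand-induced calcium signal above about 50% at the single tested concentration, limit read from the data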
IDE cell inh: inhibits human insulin-degrading enzyme in HEK cells | P14735 | FAbetaB cleavage, fluorescence polarization | inhibition, % at 5.59 µM | 320,000 compounds, 0.41% hits;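 active = percent inhibition above the average of all tested compounds plus 3 SD, set per screening campaign, cut at about 16% in these data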;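 note: IDE supplied by intact live HEK cells; FP after avidin binding of uncleaved biotin substrate so inhibition keeps polarization high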
IDE act: activators of human insulin-degrading enzyme in cells; 340,000 compounds, 0.073% hits; AID 493087; P14735; HEK cells, FAbeta-B cleavage, fluorescence polarization; 0% vehicle, 100% cell-free pure enzyme wells; activation, % at 5.96 µM;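 active = activation above the mean of all tested compounds plus 3 SD, set per screening campaign, cut at about 17% in these data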
CRFR2-BP ag: agonists of human CRF-binding protein/CRF-R2 receptor complex | 350,000 compounds, 0.46% hits | HEK293 CRF-R2/CRF-BP, calcium dye fluorescence (FLIPR); percent of saturating CRF peptide response | activation, % at 13.2 µM;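 active = activation of at least 50%, plus an integration ratio under a set limit after plate pattern correction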
Myeloid diff MLP: compounds promoting myeloid differentiation; ER-HoxA9 myeloid progenitors, lysozyme-GFP differentiation, flow cytometry; calls only at 10 µM; 360,000 compounds, 1% hits;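 active = normalized GFP-positive differentiation at or above the plate's own cutoff, the solvent-only control mean plus 3 SD; inconclusive = no clear call, values can overlap the other calls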;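 note: cells exposed to compound for four days before flow analysis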
TPT1 inh: blocks Candida albicans tRNA 2'-phosphotransferase | inhibition, % at 5 µM | recombinant caTPT1, FP RNA substrate dephosphorylation | 300,000 compounds, 0.81% hits;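 active = inhibition above the mean of all tested compounds plus 3 SD, set per screening campaign, cut at about 24% in these data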
Each line names hits and unclear results; the compound was inactive in the other large screens. Sampled rows, rich in hits. Any-hit rate of the full collection: about 2.6%.

c1ccc(-c2cnn3c(-c4ccccc4)c(-c4ccccc4)nc3n2)cc1	CRFR2-BP ag 219.5, Myeloid diff MLP active (no result: IDE cell inh, TPT1 inh)
CNC[C@@H]1Oc2ccc(NC(=O)Nc3cccc4ccccc34)cc2C(=O)N([C@@H](C)CO)C[C@@H]1C	none (no result: CRFR2-BP antag, IDE act, CRFR2-BP ag, Myeloid diff MLP, TPT1 inh)
COC(=O)Nc1ccc(S(=O)(=O)N2CCCCCC2)cc1	none
O=C(COc1ccc(Cl)cc1)N/N=C/CCc1ccccc1	none
CN(C)S(=O)(=O)N1CCC(Oc2cccc(C(=O)NC3CCOC3)c2)CC1 (centres undefined)	none
Clc1ccc2nnc(Cl)n2n1	Myeloid diff MLP active
CC(=O)Nc1cc(-c2ccc(Cl)cc2)[nH]n1	none
COc1ccc(C2CC(c3ccc(Br)cc3)=NN2C(=O)CCC(=O)O)cc1OC (centres undefined)	CRFR2-BP antag 56.3
Cc1cc(C)n2c(Br)c(CN3CCCC(C)C3)nc2n1 (centres undefined)	none
Cc1noc(C(F)(F)F)c1C(=O)NNC(=O)c1cccc(C(F)(F)F)c1	CRFR2-BP antag 114
CC(C)CC(NC(=O)/C(=C\c1ccco1)NC(=O)c1ccco1)C(=O)O (centres undefined)	none
Cc1ccc(/C=C/C2=Cc3c(sc(NC(=O)CSc4n[nH]c(N)n4)c3C#N)C(C)(C)C2)o1	none (no result: CRFR2-BP antag, IDE act, CRFR2-BP ag, Myeloid diff MLP)
O=C(CP(=O)(c1ccccc1)c1ccccc1)Nn1cnnc1	none
Cc1oc(-c2ccc(Cl)cc2)nc1CN1CCCC(C(=O)NCc2ccco2)C1 (centres undefined)	Myeloid diff MLP active
CCC(=O)c1cn(CC(=O)Nc2cccc(C)c2C)c2ccccc12	none
Cc1ccc(N2C(N)=C(C#N)C(c3cc(CN4CCOCC4)cs3)C3=C2CC(C)(C)CC3=O)cc1 (centres undefined)	none
CCn1c(SCc2nc3sc(C(=O)O)c(C)c3c(=O)[nH]2)nnc1-c1ccc(Cl)cc1	none (no result: Myeloid diff MLP)
Cc1ccc([N+](=O)[O-])cc1N=Nc1c(-c2ccc([N+](=O)[O-])cc2)[nH]n(C(N)=S)c1=O	CRFR2-BP antag 112, CRFR2-BP ag 51 (no result: IDE cell inh, TPT1 inh)
Nc1ccc2cc3[nH]c4cc(N)ccc4c3nc2c1	IDE act 53, CRFR2-BP ag 175, Myeloid diff MLP inconclusive (no result: IDE cell inh, TPT1 inh)
CCn1c(Cc2cccs2)nnc1SCC(=O)NC1CC1	Myeloid diff MLP active
COc1ccc(C=Cc2ccc3ccccc3n2)c(OC)c1	CRFR2-BP ag 80 (no result: IDE cell inh, IDE act, TPT1 inh)
C=CCn1c(C)cc(-c2csc(NC)n2)c1C	Myeloid diff MLP active (no result: IDE cell inh, TPT1 inh)
CCOC(=O)C1=C(c2ccccc2)N(C)C(=O)NC1c1ccc(OC(F)F)c(OC)c1 (centres undefined)	Myeloid diff MLP active
C=CCc1cccc2cc(C(=O)Nc3ccc(S(=O)(=O)Nc4nnc(CC)s4)cc3)c(=O)oc12	CRFR2-BP antag 61
Cc1nn(-c2cc(C(F)(F)F)ccc2Cl)c2nc(C(Cl)(Cl)Cl)[nH]c(=O)c12	CRFR2-BP antag 52
CC(=O)OCCN1c2ccccc2Sc2cnccc21	none (no result: IDE cell inh, IDE act, TPT1 inh)
O=C(c1ccc(N2CN(C(=O)c3ccco3)c3nc4ccccc4nc32)cc1)N1CCOCC1	Myeloid diff MLP active
C[C@H](NC(=O)N1CCn2c1nc1ccccc12)C(=O)NCc1ccco1	none
Cc1nn(C)c(Sc2ccccn2)c1[N+](=O)[O-]	none (no result: IDE act)
CS(=O)(=O)N1N=C(c2ccc(Br)cc2)CC1c1cccs1 (centres undefined)	none
CN(C)c1c([N+](=O)[O-])cc(N2C(=O)C=CC2=O)cc1[N+](=O)[O-]	none (no result: IDE cell inh, TPT1 inh)
CCN(CC)CCN(C(=O)CN1C(=O)c2ccccc2C1=O)c1nc2cc3c(cc2s1)OCO3	CRFR2-BP antag 76
CC(C)=CCCC(C)=CCN1C(=O)CN(C)C1=O	none (no result: IDE cell inh, IDE act, TPT1 inh)
Cc1cc2c(cc1C)NC(c1c(C)n(C)n(-c3ccccc3)c1=O)C1=C(CC(C)(C)CC1=O)N2 (centres undefined)	CRFR2-BP ag 62.7, Myeloid diff MLP inconclusive
CCOC(=O)c1c(NC(=O)c2c(Br)cnn2C)c(C#N)nn1-c1ccccc1	CRFR2-BP antag 67.3
CC(=O)C1=C(C)NC(SCC(=O)c2ccc(Cl)cc2)=C(C#N)C1c1ccco1 (centres undefined)	Myeloid diff MLP active
Cc1ccc(C)c(-n2c3nc(=O)[nH]c(=O)c-3cc3cc([N+](=O)[O-])ccc32)c1	CRFR2-BP ag 61.4 (no result: Myeloid diff MLP)
COc1cccc(NS(=O)(=O)c2ccc3c(c2)n(C)c(=O)c(=O)n3C)c1	none
CCC(=O)NCCNc1nc2cc(C)c(C)cc2cc1C#N	none
COc1cc(Cl)c(NC2=CC(=O)C(=O)c3ccccc32)c(OC)c1	Myeloid diff MLP active (no result: TPT1 inh)
Cc1ccc(NC(=O)Cc2ccc3c(c2)OCCO3)cc1S(=O)(=O)N1CCCCC1	none
